# An excerpt weighted towards active compounds, which were near 7.3% of everything screened.
# Luciferase inh: inhibitors of firefly (Photinus pyralis) luciferase | AID 1347043 | 76,000 tested, 2.5% active | P08659 | Potency, µM (series often up to 115 µM), usual class: inhibitors | purified P. pyralis luciferase, luminescence, biochemical; further: potency means the concentration at half of the fitted maximal effect; nearly all actives have a fitted effect of over 65% in size
#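 Biochemical qHTS: compound (6-point titration) added to 10uM D-luciferin plus 10uM ATP in Tris acetate pH 7.5 buffer with Mg, Tween-20 and BSA, then purified enzyme at 10nM; light output imaged.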
# IP6K1 inh: blocks human inositol hexakisphosphate kinase 1 | Q92551 | IP6K1 kinase, ADP-Glo luminescence, 2 h; active compounds read low | activity change, % (series mostly up to about 58 µM) | 140,000 tested, 0.81% active; in the data active means activity change below about -25%
# Target sequence (Q92551 whole entry, looked up): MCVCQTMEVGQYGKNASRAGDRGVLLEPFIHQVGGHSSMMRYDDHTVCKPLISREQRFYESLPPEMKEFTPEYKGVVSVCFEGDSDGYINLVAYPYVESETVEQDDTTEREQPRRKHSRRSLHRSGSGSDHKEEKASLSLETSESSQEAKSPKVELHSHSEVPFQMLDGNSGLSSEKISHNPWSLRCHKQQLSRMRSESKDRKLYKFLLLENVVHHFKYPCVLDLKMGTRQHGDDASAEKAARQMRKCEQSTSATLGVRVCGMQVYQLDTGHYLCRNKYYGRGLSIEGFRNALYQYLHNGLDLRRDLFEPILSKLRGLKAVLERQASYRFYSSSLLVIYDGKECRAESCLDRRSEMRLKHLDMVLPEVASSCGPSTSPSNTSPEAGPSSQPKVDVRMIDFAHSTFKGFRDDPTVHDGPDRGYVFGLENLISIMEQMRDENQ
#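 ADP-Glo luminescence measures ADP made by human IP6K1 during a 2 h RT reaction with ATP/IP6 (mix at 1.3 mM/130 uM); top library doses 57.5 and 19.1 uM final.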
# SNCA expr inh: reduces expression of the alpha-synuclein gene; HEK-293 SNCA-luciferase knock-in, luminescence, 24 h; Potency, µM (doses to about 57.2 µM), without a hit: at the highest dose activity change, negative = inhibition, most hits filed as inhibitors; 140,000 tested, 0.17% active;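 further: potency means the concentration at half of the fitted maximal effect; plate controls were DMSO cells for no effect and cell-free wells for full effect; nearly all actives have a fitted effect of over 45% in size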
# HEK293 viab: counter-screen for SNCA expression inhibitors: cell viability. 150,000 tested, 0.12% active. HEK-293-SNCA-luc viability, GF-AFC fluorescence, 24 h. Potency, µM (series often up to 57.1 µM), without a hit: at the top dose activity change, negative = cytotoxicity, usual class: cytotoxic;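 further: potency means the concentration at half of the fitted maximal effect; 0% = DMSO-treated cells and -100% = medium-only wells without cells; nearly all actives have a fitted effect of over 30% in size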
#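 HEK-293-SNCA-luc cells (1500/well) plated 24 h, then exposed 24 h to a dilution series; GF-AFC added 30 min at 37C, fluorescence 405/540 nm; normalised to medium-only and DMSO wells, Hill fit.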
# HEK cytotox: HEK 293 cell cytotoxicity | HEK 293 viability, ATP luminescence (CellTiter-Glo), 48-72 h | Potency, µM (top dose mostly 115 µM), inactives show top-dose activity change, negative = cytotoxicity, most hits filed as inhibitors | 94,000 tested, 6.6% active | AID 1345083; further: potency means the concentration at half of the fitted maximal effect; nearly all actives have a fitted effect of over 60% in size
#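 qHTS cytotoxicity; HEK 293, 250 cells/well; compound pinned; 48 or 72 hr, 37 degree Celsius, 5% CO2, 95% humidity; CellTiter-Glo, 10 min RT; luminescence (ATP).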
# 3T3 cytotox: NIH 3T3 cell cytotoxicity; 94,000 tested, 4.3% active; AID 1345082; Potency, µM (doses to about 96.7 µM), for inactives: top-dose activity change, negative = cytotoxicity, actives largely listed as inhibitors; NIH 3T3 viability, CellTiter-Glo ATP luminescence, 48-72 h; further: potency means the concentration at half of the fitted maximal effect; nearly all actives have a fitted effect of over 55% in size
#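 Viability of NIH 3T3 cells after 48 or 72 hr compound treatment at 37 °C was assessed by CellTiter-Glo, with luminescence imaged following a 10 min room-temperature step.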
# Active calls of the source: *; i = inactive; ? = inconclusive; / = not tested or not shown; [ ] = dose if it differs, or a comment. Unless noted, the call rests on the fitted dose curve; in most records, active means well fitted curve in the direction sought with a large enough effect; inconclusive means small, poorly fitted or top-dose-only effect, or another doubt; inactive means no such curve, though single readings can be large; an effect the other way counts as inactive or inconclusive. Unless noted, on the % scale 0 is the no-effect control and ±100 the full control effect.
SMILES,Luciferase inh,IP6K1 inh,SNCA expr inh,HEK293 viab,HEK cytotox,3T3 cytotox
CCNC(=O)OC1CCN(C(=O)c2ccc(OC)c(OC)c2)CC(=O)N(C)c2ccccc21 (configuration not stated),/,4.4,/,/,?,?
CC(=O)Nc1ccc(CN2CCN3C(=O)N(C)C[C@H]3C2)cc1,i,14.4,5.2%[87.6 µM],-9.1%[87.6 µM],-4.9%[172 µM],4.9%[174 µM]
Cc1ccccc1NC(=O)Cn1nc(-c2ccc(F)cc2)c2cnc3ccccc3c21,/,17.0,-9.8%,-5.6%,/,/
CC(C)CNC(=O)c1cc(-c2ccc(F)cc2)c2nncn2n1,/,11.5,?,-2.2%[12.5 µM],?,44.7µM*
O=C(NC1CCN(c2nccc(Nc3ccccc3F)n2)CC1)c1ccccc1,/,7.9,1.9%,-1.9%[12.5 µM],?,?
Cc1cnc(-c2ccncc2)n1CCC1CCN(C(=O)C(C)Oc2ccccc2)CC1 (configuration not stated),/,20.9,-13.8%,4.1%,44.7µM*,?
Cc1nn(-c2ccccc2)c2c1C(C1CC1)N(C1CCCN(C(=O)c3ccc(F)cc3)C1)C2=O (configuration not stated),/,-3.1,/,/,31.6µM*,?
O=C(CCc1ccccc1)N1CCCCCC1CN1CCOCC1 (configuration not stated),i,-4.6,-16.5%,-4.7%,-8.7%,-24.6%
Cc1sc2ccn(CC(C)C)c(=O)c2c1C(=O)N1CCCCC1,i,21.3,-20.0%,?,28.2µM*,4.6%
Cc1ccc(S(=O)(=O)N[C@H]2CO[C@H]3[C@@H]2OC[C@H]3O)cc1,i,-13.8,-4.2%[87.6 µM],2.0%[87.6 µM],1.2%[172 µM],0.3%[174 µM]
O=C(NCc1ccc(F)cc1)c1cc(-c2cccc(C(F)(F)F)c2)c2cccn2n1,/,-7.8,?,-22.7%,25.1µM*,?
CCn1cc(S(=O)(=O)N2CCC3(CC2)CN(C2CCC2)CC3COC)cn1 (configuration not stated),i,5.0,?,13.3%,?,?
Cc1nc(C)n(CCCNc2nccc(-c3ccccn3)n2)n1,i,-0.3,-24.1%,3.8%,-16.0%,-12.5%
Cc1ccccc1-c1noc(CNCc2nc3ccc(Cl)cc3[nH]2)n1,i,3.5,37.4%,1.2%,79.4µM*,?
O=C(NCc1cccc(C(F)(F)F)c1)c1cn2cc(-c3ccc(F)cc3)sc2n1,/,27.1,3.7%,-0.2%,?,39.8µM*
CCCNC(=O)N1CCC2(CC1)CC(N(C(=O)NC(C)C)C1CC1)CCO2 (configuration not stated),i,2.3,-11.1%,-3.2%,-0.6%,-3.9%
NC(=O)c1cccc2[nH]c([C@H]3CCN(Cc4cccc(Cl)c4)C3)nc12,i,13.8,-1.9%[87.6 µM],-24.6%[87.6 µM],56.2µM*,?
O=C(COc1ccccc1)N[C@H]1CO[C@H]2[C@@H]1OC[C@@H]2n1cc(CC2CCCCC2)nn1,i,5.6,-0.4%[87.6 µM],-13.3%[87.6 µM],-10.9%[172 µM],39.8µM*
O=C(NCC(F)(F)F)c1cn2cc(-c3ccccc3)sc2n1,/,-7.9,169.5%[87.6 µM],2.1%[87.6 µM],?,89.1µM*
O=C(CCC[C@H]1NC[C@@H]2C[C@H]1CN(Cc1ccccc1)C2)Nc1ccc2c(c1)OCCO2,44.7µM*,4.8,55.0%,14.9%,-13.0%,-6.2%
COC(=O)[C@@H]1Cc2c([nH]c3ccccc23)[C@H]2C[C@H](N3CCCCC3)C[C@@H](c3ccccc3F)N21,i,0.4,?,-13.5%,?,28.2µM*
O=C(c1ccccn1)N1CC(Oc2ccc(F)cc2F)C1,/,-3.0,133.1%,0.3%,-18.6%,-24.3%
COC1CCCN(C(=O)c2cc(-c3ccc(F)cc3)cc3ncn(C)c23)C1 (configuration not stated),25.1µM*,8.0,168.3%[87.6 µM],7.5%[87.6 µM],?,-26.4%[138 µM]
Oc1ccccc1CNC1(Cc2cc(-c3ccc(F)cc3)on2)COC1,i,-15.7,-7.6%[87.6 µM],-4.7%[87.6 µM],100µM*,?
COc1ccccc1CCC(=O)N1CCN(c2cc(-c3ccccc3)[nH]n2)CC1,i,-2.9,-17.4%,10.1%,?,?
SMILES,Luciferase inh,IP6K1 inh,SNCA expr inh,HEK293 viab,HEK cytotox,3T3 cytotox
O=C(c1ccccc1F)N1CCCC(c2nc(C3CCOCC3)no2)C1 (configuration not stated),i,8.7,50.5%,6.3%,-12.5%,-19.8%
CCC(CC)C(=O)NC[C@@H]1C=C(C)[C@H](Cc2nc3ccccc3n2C)C[C@H]1C(C)C,i,4.6,?,?,31.6µM*,35.5µM*
COc1cccc(CN2CCc3c(cc(C(=O)N(C)C)n3C)C2)c1,i,-13.6,58.7%,?,-21.8%,-19.1%
CCc1nc2c(c(-c3ccc(O)cc3)n1)CN(Cc1ccccc1OC)CC2,i,-0.8,-9.8%,11.2%,44.7µM*,?
Cn1ncc2c(C(=O)NCc3ccccc3Cl)cc(-c3ccccc3F)nc21,/,6.0,/,/,?,?
OCC1(CN2CCCC2)CCN(Cc2ccccc2F)CC1,i,-6.8,7.9%,-10.3%,?,?
Cc1noc(C)c1-c1cc2cc(CO)oc2c(NCc2cccc(F)c2)n1,i,4.0,51.9%[87.6 µM],-12.5%[87.6 µM],?,25.1µM*
c1ccc(-c2noc(-c3ccccc3OC3CNC3)n2)cc1,22.4µM*,14.7,-3.8%,-4.4%,?,28.2µM*
O=C(c1ccncc1)N1CCCC(n2cc(-c3nc(-c4ccccc4)no3)nn2)C1 (configuration not stated),?,-5.0,76.1%,-3.8%,-29.7%,?
COc1ccccc1-c1cccc(COc2ccc3c(cnn3CC[S+](C)(=O)[O-])c2)c1,?,5.0,-24.7%[87.6 µM],-28.6%[87.6 µM],?,?
COc1cccc(-c2cc3c(ccn3C(C)C)c(C(=O)NCc3c(C)cc(C)[nH]c3=O)n2)c1,i,-0.4,-13.8%,-28.6%,?,?
COCCn1ccc2c(C3=CCOCC3)nc(-c3cccc(C(N)=O)c3)cc21,i,14.7,20.0%[87.6 µM],?,?,25.1µM*
COCC1CN(C(C)=O)CC12CCN(Cc1cccc(OC)c1OC)CC2 (configuration not stated),i,-3.3,6.9%,-4.3%,-3.2%,-4.4%
CCn1ncc(N2CCCC(CC(=O)Nc3cc(OC)cc(OC)c3)C2)cc1=O (configuration not stated),i,37.6,4.9%,5.5%,-1.0%,39.8µM*
CC1=C[C@@H](CNC(=O)c2cnccn2)[C@H](C(C)C)C[C@H]1Cc1nc2ccc(C)cc2[nH]1,i,-0.1,-29.7%[87.6 µM],39.8µM*,31.6µM*,?
